# Measured values: PubChem BioAssay AID1345083 (National Center for Advancing Translational Sciences (NCATS), 2018)
# Screen size: about 94,000 compounds; about 6,200 (6.6%) were called active. Another 31% or so got no clear call; they are omitted. Calls come from the whole dose curve; as a rule, active = well fitted inhibition curve with a large enough effect; inconclusive = small, poorly fitted or top-dose-only effect; inactive = flat fitted curve, though single readings scatter. This excerpt belongs to a sample that is enriched for actives.
# Assay: Cytotoxic Profiling in HEK 293 Cell Line of Diverse Libraries Using Quantitative High-Throughput Screening; note: nearly all actives have a fitted effect of over 60% in size
# Conditions: HEK 293 viability, ATP luminescence (CellTiter-Glo), 48-72 h; series mostly up to 115 µM; activity change, negative = cytotoxicity: at the top concentration
# Procedure, shortened: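 HEK 293 seeded at 250 cells/well receive compound via pintool. After 48 or 72 hr at 37 degree Celsius, 5% CO2 and 95% humidity, CellTiter-Glo is dispensed and luminescence read following 10 min at room temperature.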
# % is set by controls: 0 for no effect and ±100 for the full control effect; potency is the fitted concentration of half-maximal effect.
SMILES,outcome,Potency,"activity change, negative = cytotoxicity"
COc1ccccc1C(O)c1nc(Nc2ccc(C(F)(F)F)cc2)n[nH]1 (stereo not drawn),,89.1 µM (active),
O=C(c1cccc(F)c1)N1CCCC(CN2CCOCC2)CC1 (stereo not drawn),inactive,,
Cn1ncc2c(C(=O)NC3CCCCC3)cc(-c3cccnc3)nc21,,,-18.9% [at 172 µM] (inactive)
COc1ccc(C2Cn3nnc(C(=O)N4CCC(C(=O)NCc5ccc(C)cc5)CC4)c3CO2)cc1 (stereo not drawn),inactive,,
CN1C[C@@H](NC(=O)c2cnccn2)C[C@H]1c1nc(-c2ccc3c(c2)OCO3)no1,,,-7.22% [at 172 µM] (inactive)
Cn1ccc(Nc2nccc3c(=O)cc(-c4ccccn4)oc23)n1,,,-16.5% [at 172 µM] (inactive)
CSCC(=O)N1CCc2[nH]nc(-c3ccc4c(c3)OCO4)c2C1,,,-4.07% (inactive)
O=C(NCCc1nc(-c2ccccc2)cs1)C1NCCc2[nH]cnc21 (stereo not drawn),,,1.73% (inactive)
O=C(c1ccccc1)N1CCN(C(=O)c2nc3cccnc3n(C3CC3)c2=O)CC1,,,-15.7% (inactive)
CCN(C1CCN(C)CC1)C1CN(C(=O)c2nccc3ccccc23)C1,,,-0.681% (inactive)
Cc1ccc(N2CCN(C(=O)c3ccc4c(c3)N(C)C3CCCCCN3C4=O)CC2)cc1 (stereo not drawn),,39.8 µM (active),
COc1ccc(NC(=O)Cn2c(C)ccc(NS(=O)(=O)c3ccccc3)c2=O)cc1,,,-11.2% (inactive)
Cc1noc(C)c1-c1cc(-c2cncnc2)cn2cncc12,inactive,,
O=C(Cc1cccnc1)N1CCCC(c2nc(CCOCC3CCCC3)no2)C1 (stereo not drawn),inactive,,
Cc1oc2c(c1C(=O)NC1CCN(C)CC1)CN(C)CC2,,,1.61% (inactive)
O=C(c1cnccn1)N1CCC2(COc3ncccc3[S+](=O)([O-])N2)C1 (stereo not drawn),,,-22.4% (inactive)
CNC(=O)c1noc([C@@H]2CC(F)(F)CN2Cc2ccc(C)cn2)n1,,,1.02% (inactive)
COc1cccc(-c2ccnc3nc(Cc4cc(F)cc(F)c4)nn23)c1,,39.8 µM (active),
COC(=O)COc1cccn2c(=O)c(-c3cc(C)n(-c4ccc(C)cc4C)n3)c(C)nc12,,,-13.2% (inactive)
CN(Cc1ccc(-c2ccccc2)cc1)C(=O)c1ccccc1F,,89.1 µM (active),
O=C(NCc1ccncc1)C1CC(=O)N(c2n[nH]c3cccc(F)c23)C1 (stereo not drawn),,,-11% (inactive)
c1coc(-c2ccnc3nc(C4CC4)nn23)c1,,,-5.45% (inactive)
COCCNC(=O)C(C)[C@@H]1CC[C@@]2(C)CC[C@H](NC(=O)c3ccccc3)[C@@H](C)[C@@H]2[C@H]1O (stereo partly drawn),,,-10.3% [at 172 µM] (inactive)
CCC(=O)N1Cc2ccccc2CC2(CCCN2C)C1 (stereo not drawn),,,-18.2% [at 172 µM] (inactive)
Cn1ncc2c(C(=O)Nc3cccc(C(F)(F)F)c3)cc(-c3cccc(C(F)(F)F)c3)nc21,,,-31.4% (inactive)
Cc1nc(C)c(C(=O)N2CCC(Oc3ccccc3-c3nc(-c4ccccc4)no3)C2)s1 (stereo not drawn),,28.2 µM (active),
COc1ccc(C(=O)N2CCCC(Cc3nc(C4CCOCC4)no3)C2)cc1 (stereo not drawn),,,-0.205% (inactive)
COc1ccc(CN2CCCC(c3[nH]ccc3C(N)=O)C2)cc1Cn1ccnc1 (stereo not drawn),,,2.51% (inactive)
